Measurements: PubChem BioAssay (NCATS)
Results filed as inconclusive are left out. Active and inactive are the calls of the source. Calls follow the shape of the dose curve; as a rule, active = well fitted cell-killing curve with a large enough effect; inconclusive = small, poorly fitted or top-dose-only effect, or effect the other way; inactive = flat fitted curve, though single readings scatter.

Key:
Assay in all cases: Primary qHTS to identify gynecologic anti-cancer compounds using libraries of approved drugs and bioactive compounds (AID 1345084); also: nearly all actives have a fitted effect of over 55% in size
C33A = details: Gynecologic cancer cell panel viability, ATPlite luminescence, 48 h; series mostly up to 57.5 µM
In short: (§1)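 Cells, 1,000 per well, plated 16 h, then exposed 48 h at 37 C to compounds. Viability by ATPlite luminescence after 15 min at room temperature.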

CAOV3 = details: Gynecologic cancer cell panel viability, ATPlite luminescence, 48 h; series mostly up to 57.5 µM
In short: as §1

CASKI = details: Gynecologic cancer cell panel viability, ATPlite luminescence, 48 h; series mostly up to 57.5 µM
In short: as §1

Es-2 = details: Gynecologic cancer cell panel viability, ATPlite luminescence, 48 h; series mostly up to 57.5 µM
In short: as §1

HeLa = details: Gynecologic cancer cell panel viability, ATPlite luminescence, 48 h; series mostly up to 57.5 µM
In short: as §1

Hek293T = details: Gynecologic cancer cell panel viability, ATPlite luminescence, 48 h, control line for the selectivity index; series mostly up to 57.5 µM
In short: as §1

JEG-3 = details: Gynecologic cancer cell panel viability, ATPlite luminescence, 48 h; series mostly up to 57.5 µM
In short: as §1

OV90 = details: Gynecologic cancer cell panel viability, ATPlite luminescence, 48 h; series mostly up to 57.5 µM
In short: as §1

PA-1 = details: Gynecologic cancer cell panel viability, ATPlite luminescence, 48 h; series mostly up to 57.5 µM
In short: as §1

SKOV3 = details: Gynecologic cancer cell panel viability, ATPlite luminescence, 48 h; series mostly up to 57.5 µM
In short: as §1

Tov-21-G = details: Gynecologic cancer cell panel viability, ATPlite luminescence, 48 h; series mostly up to 57.5 µM
In short: as §1

Tov112D = details: Gynecologic cancer cell panel viability, ATPlite luminescence, 48 h; series mostly up to 57.5 µM
In short: as §1
% is scaled to controls: 0 for no effect and ±100 for the full control effect.

O=C(O)/C=C/c1cc2c(cc1O[C@@H]1O[C@H](CO)[C@@H](O)[C@H](O)[C@H]1O)OCO2
inactive: Potency (C33A) | Potency (CAOV3) | Potency (CASKI) | Potency (Es-2) | Potency (HeLa) | Potency (Hek293T) | Potency (JEG-3) | Potency (OV90) | Potency (PA-1) | Potency (SKOV3) | Potency (Tov-21-G) | Potency (Tov112D)

CC(=O)OC/C=C(\C)C(CC1C(C)=C(OC(C)=O)C(=O)C2C(C)(C)C(O)CCC12C)OC(C)=O (centres undefined)
inactive: Potency (C33A) | Potency (CAOV3) | Potency (CASKI) | Potency (Es-2) | Potency (HeLa) | Potency (Hek293T) | Potency (JEG-3) | Potency (OV90) | Potency (PA-1) | Potency (SKOV3) | Potency (Tov-21-G) | Potency (Tov112D)

Nc1ncnc2c1ncn2CCNCCCCCO
inactive: Potency (C33A) | Potency (CAOV3) | Potency (CASKI) | Potency (Es-2) | Potency (HeLa) | Potency (Hek293T) | Potency (JEG-3) | Potency (OV90) | Potency (PA-1) | Potency (SKOV3) | Potency (Tov-21-G) | Potency (Tov112D)

O=C1C=CC(O)(/C=C/C(=O)OC[C@H]2O[C@@H](Oc3ccc(O)cc3)[C@H](O)[C@@H](O)[C@@H]2O)C=C1
inactive: Potency (C33A) | Potency (CAOV3) | Potency (CASKI) | Potency (Es-2) | Potency (HeLa) | Potency (Hek293T) | Potency (JEG-3) | Potency (OV90) | Potency (PA-1) | Potency (SKOV3) | Potency (Tov-21-G) | Potency (Tov112D)

CC1=CC(=O)C2C(C)(C)CCC[C@]2(C)[C@H]1CO (some centres undefined)
inactive: Potency (C33A) | Potency (CAOV3) | Potency (CASKI) | Potency (Es-2) | Potency (HeLa) | Potency (Hek293T) | Potency (JEG-3) | Potency (OV90) | Potency (PA-1) | Potency (SKOV3) | Potency (Tov-21-G) | Potency (Tov112D)

CO[C@H]1/C=C\O[C@@]2(C)Oc3c(C)c(O)c4c(O)c(c5c(nc6cc(C)ccn65)c4c3C2=O)NC(=O)/C(C)=C\C=C/[C@H](C)[C@H](O)[C@@H](C)[C@@H](O)[C@@H](C)[C@H](OC(C)=O)[C@@H]1C
inactive: Potency (C33A) | Potency (CAOV3) | Potency (CASKI) | Potency (Es-2) | Potency (HeLa) | Potency (Hek293T) | Potency (JEG-3) | Potency (OV90) | Potency (PA-1) | Potency (SKOV3) | Potency (Tov-21-G) | Potency (Tov112D)

COC1CC(O[C@H]2CC[C@@]3(C)C(CCC4C3[C@H](OC(C)=O)[C@@H](OC(=O)/C=C/c3ccccc3)[C@]3(C)C(C(C)=O)CC[C@]43O)C2)OC(C)C1OC1CC(OC)C(OC2CC(OC)C(OC3OC(C)C(OC4OC(CO)C(O)C(O)C4O)C(OC)C3O)C(C)O2)C(C)O1 (some centres undefined)
inactive: activity change, negative = cytotoxicity (C33A) -1.17% [at 6.55 µM] | activity change, negative = cytotoxicity (CAOV3) 6.87% [at 6.55 µM] | activity change, negative = cytotoxicity (CASKI) 1.19% [at 6.55 µM] | activity change, negative = cytotoxicity (Es-2) 0.971% [at 6.55 µM] | activity change, negative = cytotoxicity (HeLa) -3.04% [at 6.55 µM] | activity change, negative = cytotoxicity (Hek293T) -2.25% [at 6.55 µM] | activity change, negative = cytotoxicity (JEG-3) -2.34% [at 6.55 µM] | activity change, negative = cytotoxicity (OV90) -0.788% [at 6.55 µM] | activity change, negative = cytotoxicity (PA-1) -4.15% [at 6.55 µM] | activity change, negative = cytotoxicity (SKOV3) -2.84% [at 6.55 µM] | activity change, negative = cytotoxicity (Tov-21-G) 6.44% [at 6.55 µM] | activity change, negative = cytotoxicity (Tov112D) -0.487% [at 6.55 µM]

CC(=O)N1CCc2ccc(O)c(OC3OC(COC4OCC(O)(CO)C4O)C(O)C(O)C3O)c2C1Cc1ccc(O)cc1 (centres undefined)
inactive: Potency (C33A) | Potency (CAOV3) | Potency (CASKI) | Potency (Es-2) | Potency (HeLa) | Potency (Hek293T) | Potency (JEG-3) | Potency (OV90) | Potency (PA-1) | Potency (SKOV3) | Potency (Tov-21-G) | Potency (Tov112D)

CC(C)(O)/C=C/CC(C)(O)C1C(O)CC2(C)C3CCC4C(C)(C)C(=O)CCC4(C)C3CCC12C (centres undefined)
inactive: Potency (C33A) | Potency (CAOV3) | Potency (CASKI) | Potency (Es-2) | Potency (HeLa) | Potency (Hek293T) | Potency (JEG-3) | Potency (OV90) | Potency (PA-1) | Potency (SKOV3) | Potency (Tov-21-G) | Potency (Tov112D)

OC/C=C/c1ccc(O[C@@H]2O[C@H](CO)[C@@H](O)[C@H](O)[C@H]2O)cc1
inactive: Potency (C33A) | Potency (CAOV3) | Potency (CASKI) | Potency (Es-2) | Potency (HeLa) | Potency (Hek293T) | Potency (JEG-3) | Potency (OV90) | Potency (PA-1) | Potency (SKOV3) | Potency (Tov-21-G) | Potency (Tov112D)

C=C1C[C@@]23CCC4[C@@](C)(CCC[C@@]4(C)C(=O)OC)C2CC[C@@H]1C3 (some centres undefined)
inactive: Potency (C33A) | Potency (CAOV3) | Potency (CASKI) | Potency (Es-2) | Potency (HeLa) | Potency (Hek293T) | Potency (JEG-3) | Potency (OV90) | Potency (PA-1) | Potency (SKOV3) | Potency (Tov-21-G) | Potency (Tov112D)

C[C@@H]1N[C@H]2N(C1=O)c1ccccc1[C@@]2(O)C[C@@H]1C(=O)N[C@@H](C)c2nc3ccccc3c(=O)n21
inactive: Potency (C33A) | Potency (CAOV3) | Potency (CASKI) | Potency (Es-2) | Potency (HeLa) | Potency (Hek293T) | Potency (JEG-3) | Potency (OV90) | Potency (PA-1) | Potency (SKOV3) | Potency (Tov-21-G) | Potency (Tov112D)
